# Laboratory results from PubChem BioAssay.
# The source made the active and inactive calls. Unless noted, how the calls were made is not given here.
# Experiments:
# [1] = HepG2 liver cancer cell viability effects, profiling panel, resazurin fluorescence, 24 h, PK04 Diversity Set (AID 1172); conditions: higher = more signal; further: test concentration not given here
# [2] = basal S. cerevisiae growth modulation, no modifier, primary screen, OD600, strain BY4716, 24 h, basal condition (AID 1173); conditions: OD600, 24 h, higher = more signal, called active from +8 up or from −8 down
# [3] = MM1S myeloma cell viability, profiling panel, resazurin fluorescence, basal, 24 h, PK04 Diversity Set (AID 1174); conditions: higher = more signal, called active from +8 up or from −8 down;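 further: MM1S multiple myeloma cell line; test concentration not given here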
# [4] = target: Dihydroorotate dehydrogenase (quinone), mitochondrial (Plasmodium falciparum (isolate 3D7)) (UniProt Q08210); assay: PfDHODH enzyme inhibitors, primary screen, biochemical, C-terminal His tag, absorbance 600 nm (AID 1175); conditions: DCIP absorbance 600 nm, higher = more signal, called active from +8 up or from −8 down;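 further: recombinant parasite enzyme with a five histidine tag at its C terminus; test concentration not given here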
# Dihydroorotate dehydrogenase (quinone), mitochondrial (Plasmodium falciparum (isolate 3D7)), sequence (Q08210 whole entry, looked up): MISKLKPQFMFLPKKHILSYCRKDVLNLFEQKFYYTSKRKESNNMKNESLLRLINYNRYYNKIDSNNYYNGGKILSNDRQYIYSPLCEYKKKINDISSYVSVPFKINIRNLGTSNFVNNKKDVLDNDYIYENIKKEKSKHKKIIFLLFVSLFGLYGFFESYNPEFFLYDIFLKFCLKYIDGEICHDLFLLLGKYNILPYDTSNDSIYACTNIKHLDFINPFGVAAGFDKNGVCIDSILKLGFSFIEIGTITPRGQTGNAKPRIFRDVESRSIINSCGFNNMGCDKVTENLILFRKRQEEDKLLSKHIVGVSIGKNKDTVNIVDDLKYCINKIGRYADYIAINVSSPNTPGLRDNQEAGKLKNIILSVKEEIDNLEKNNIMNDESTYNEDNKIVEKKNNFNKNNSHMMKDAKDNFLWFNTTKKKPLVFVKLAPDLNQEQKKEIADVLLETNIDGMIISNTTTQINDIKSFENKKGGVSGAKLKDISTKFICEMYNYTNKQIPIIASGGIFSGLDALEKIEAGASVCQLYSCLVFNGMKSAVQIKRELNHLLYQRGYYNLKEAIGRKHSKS
# [5] = P. aeruginosa biofilm formation inhibitors, primary screen, strain PAO1, LB-PBS medium, absorbance 600 nm (AID 1176); further: test concentration not given here; conditions: P. aeruginosa PAO1 growth/biofilm, A600, 12 h; higher = more signal
# [6] = S. cerevisiae RM11-1a growth modifiers, primary screen, strain RM11-1a, OD600, basal, 24 h (AID 1177); conditions: OD600, 24 h, higher = more signal, called active from +8 up or from −8 down;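 further: cultures grown under basal conditions with no added stressor; test concentration not given here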
# [7] = E. coli acrAB mutant growth effects, primary screen, E. coli filamentation inducers, strain DRC39, OD650, 24 h (AID 1178); conditions: higher = more signal, called active from +8 up or from −8 down;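 further: growth measured as culture turbidity by optical density at 650 nm; test concentration not given here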
# [8] = E. coli acrAB mutant growth effects, primary screen, E. coli filamentation inducers, strain DRC39, OD650, 48 h (AID 1179);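 further: screen aims at cell division blockers that make cells filament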; conditions: E. coli DRC39 delta-acrAB growth, higher = more signal, called active from +8 up or from −8 down
# [9] = RPMI8226 myeloma cell viability, profiling panel, resazurin fluorescence, basal, 24 h, PK04 Diversity Set (AID 1180); conditions: higher = more signal;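 further: RPMI8826 multiple myeloma cell line at 5000 cells per well; test concentration not given here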
# [10] = target: E3 ubiquitin-protein ligase XIAP (Homo sapiens) (UniProt P98170); assay: XIAP binders, primary screen, biophysical, small-molecule microarray, fluorescence 635 nm (AID 1181); conditions: small-molecule microarray binding, higher = more signal;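 further: score merges 667 nm emission and signal to noise over triplicate slides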
# E3 ubiquitin-protein ligase XIAP (Homo sapiens), sequence (P98170 whole entry, looked up): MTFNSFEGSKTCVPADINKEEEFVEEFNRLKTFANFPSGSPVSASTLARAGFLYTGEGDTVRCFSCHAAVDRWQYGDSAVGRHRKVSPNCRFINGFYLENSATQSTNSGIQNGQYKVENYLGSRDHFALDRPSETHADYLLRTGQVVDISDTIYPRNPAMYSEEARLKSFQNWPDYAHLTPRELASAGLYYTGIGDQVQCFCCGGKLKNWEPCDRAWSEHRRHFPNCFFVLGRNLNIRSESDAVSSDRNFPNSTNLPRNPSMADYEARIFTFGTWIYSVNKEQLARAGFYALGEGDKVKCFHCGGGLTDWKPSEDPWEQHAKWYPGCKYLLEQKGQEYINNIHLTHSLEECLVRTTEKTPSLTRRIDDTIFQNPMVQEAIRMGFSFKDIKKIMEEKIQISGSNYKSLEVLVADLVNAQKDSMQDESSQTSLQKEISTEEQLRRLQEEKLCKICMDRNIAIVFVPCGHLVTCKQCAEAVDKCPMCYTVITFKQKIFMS
SMILES,z-score [1],z-score [2],z-score [3],composite z-score [4],z-score [5],z-score [6],z-score [7],z-score [8],z-score [9],composite z-score [10]
C=CCOC(=O)[C@@]1(Cc2ccccc2)C[C@H]2CO[C@H](c3ccc(OC)cc3)N2C1=O,-0.352,-2.69 (inactive),0.437 (inactive),-0.972 (inactive),0.125 (inactive),-1.1 (inactive),-0.0115 (inactive),-0.187 (inactive),0.0399,-0.184
CCCCCCc1nc(Cc2cc(OC)c(OC)c(OC)c2)cc2c1[Si](C(C)C)(C(C)C)OC2,0.842,0.273 (inactive),0.0456 (inactive),-2.69 (inactive),-0.215 (inactive),-0.0979 (inactive),-0.284 (inactive),-0.279 (inactive),-0.295,0.0009
COc1ccc(C#Cc2ccc3c(c2)[C@]2(C(=O)N3)[C@H](C(=O)O)[C@H]3C(=O)O[C@H](c4ccccc4)[C@H](c4ccccc4)N3[C@@H]2c2ccc(O)cc2)cc1,-0.704,-1.07 (inactive),0.239 (inactive),-4.06 (inactive),0.381 (inactive),0.128 (inactive),-0.0897 (inactive),-0.94 (inactive),-0.152,-0.209
CO[C@H]1O[C@H](CO)[C@@H](OC(=O)Nc2ccc(Br)cc2)[C@@H]2OC(=O)[C@@H](Cc3ccccc3)C/C=C/C[C@H](Cc3ccccc3)C(=O)O[C@@H]12,-1.2,-0.0671 (inactive),-3.25 (inactive),-1.25 (inactive),0.193 (inactive),1.59 (inactive),0.547 (inactive),0.347 (inactive),-4.07,0.289
COC(=O)[C@@]1(Cc2ccc(OC)cc2)[C@H]2c3cc(C(=O)N4CCCC4)n(CCc4c[nH]c5ccc(OC)cc45)c3C[C@H]2CN1C(=O)c1ccccc1,-1.23,1.26 (inactive),-3.31 (inactive),-0.112 (inactive),1.54 (inactive),0.708 (inactive),-0.456 (inactive),-0.0765 (inactive),-3.35,0.123
Cn1cccc1C(O)C1C=CC2C(=O)N(c3ccccc3)C(=O)C2N1Nc1ccccc1 (stereo not given),-0.194,0.917 (inactive),-0.251 (inactive),0.0729 (inactive),0.571 (inactive),-0.529 (inactive),0.312 (inactive),0.881 (inactive),0.0611,-0.0773
CCCCCCCCCC(O)C1C=CC2C(=O)N(c3ccccc3)C(=O)C2N1Nc1cc(OC)c(OC)c(OC)c1 (stereo not given),-2.66,0.953 (inactive),-4.42 (inactive),-0.474 (inactive),0.711 (inactive),0.27 (inactive),-1.57 (inactive),-1.75 (inactive),-4.03,0.176
CC1CC/C=C\[C@H]2OC34C=CCN(c5ccc6ccccc6c5)C(=O)[C@H]3N(CCCO)C(=O)[C@@H]4C2C(=O)O1 (stereo not given in full),-0.829,0.723 (inactive),-0.644 (inactive),0.676 (inactive),-0.829 (inactive),0.822 (inactive),-0.587 (inactive),-0.723 (inactive),0.0719,0.275
COC(=O)C1=CC(CCCO)=CC(c2ccc(CN3CCCC3)cc2)N(Cc2cccc(OC(F)(F)F)c2)C=C1C(=O)OC (stereo not given),-0.721,-1.54 (inactive),-0.728 (inactive),-2.65 (inactive),-0.407 (inactive),-0.287 (inactive),0.509 (inactive),0.701 (inactive),-0.529,0.166
CCOc1cc(C(O)C2C=CC3C(=O)NC(=O)C3N2Nc2ccc(Cl)cc2Cl)ccc1O (stereo not given),-1.37,0.203 (inactive),-2.35 (inactive),0.0681 (inactive),1.4 (inactive),0.358 (inactive),-0.748 (inactive),-0.75 (inactive),-1.68,0.659
NC(=O)NCC#Cc1ccc2c(c1)[C@]1(C(=O)N2)[C@H](c2ccccc2OCCO)N2[C@H](c3ccccc3)[C@H](c3ccccc3)OC(=O)[C@H]2[C@@H]1C(=O)O,1.87,-0.462 (inactive),0.877 (inactive),-1.96 (inactive),-0.0199 (inactive),-0.246 (inactive),0.614 (inactive),-0.727 (inactive),0.327,-0.287
